Potency and affinity values are given separately.
How the values were obtained:
Klebsiella pneumoniae = details: Concentration 32 ug.mL-1;; ASSAY_TEST Inhibition of Bacterial Growth; detection method Absorption (OD600); MEDIA CAMHB; plate type 384well; NBS; CORNING #3640; time 18 hr
Candida albicans = details: Concentration 32 ug.mL-1; ASSAY_TEST Inhibition of Fungal Growth; detection method Absorption (OD530)
Cryptococcus neoformans = details: Concentration 32 ug.mL-1; ASSAY_TEST Inhibition of Fungal Growth; detection method Resazurin; Absorption (OD600-OD570); plate type 384well; NBS; CORNING #3640

Compound	Inhibition (Klebsiella pneumoniae) [%]	Inhibition (Candida albicans) [%]	Inhibition (Cryptococcus neoformans) [%]
O=C(Cn1nc2c(N3CCOCC3)nccn2c1=O)N1CCN(c2ccccc2F)CC1	8.66	0.78	-5.23
CCOc1ccc(NC(=O)Cn2nc3ccc(Sc4cccc(F)c4)nn3c2=O)cc1	0.85	6.64	-8.03
CCc1nnc2ccc(S(=O)(=O)N(Cc3ccccc3F)c3ccc(OC)cc3)cn12	7.78	3.86	-4.31
Cc1nnc2ccc(S(=O)(=O)N(CC(=O)OC(C)(C)C)c3ccc4c(c3)OCO4)cn12	6.34	5.98	-4.94
CCOc1ccc(NC(=O)Cn2nc3c(Oc4ccc(C)cc4)nccn3c2=O)cc1	5.41	0.26	-8.36
COc1ccc(CN(c2ccc(F)cc2)S(=O)(=O)c2cccn3cnnc23)cc1F	9.98	3.76	-9.79
Cc1ccc(-c2cc3c4nn(CC(=O)Nc5ccccc5Cl)c(=O)n4ccn3n2)cc1	2.6	0.36	-23.03
Cc1c(Cl)cccc1-n1ccn2c(=O)n(Cc3ccc(Cl)cc3)nc2c1=O	2.87	1.02	-15.09
CCC(C)NC(=O)c1ccc2c(=O)n(CCC(C)C)c3nn(CC#N)c(=O)n3c2c1 (stereo not given)	14.77	0.65	-22.02
Cc1cc(C)c(NC(=O)Cn2nc3ccc(SC(C)(C)C)nn3c2=O)c(C)c1	14.36	2.38	-25.26

From ChEMBL document CHEMBL4513146, “CO-ADD screening of Karazin Kharkiv National University (Ukraine) compounds”
